Experiment [1] is described as follows: qHTS of pediatric cancer cell lines to identify multiple opportunities for drug repurposing: Primary screen for TC32 cells (AID 1347089). Further: nearly all actives have a fitted effect of over 60% in size. Put shortly: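 In the primary qHTS, MIPE compounds were tested at 11 concentrations (0.78 nM to 46 µM) and NPC compounds at 8 (0.59 nM to 46 µM) on TC32 cells for 48 h. CellTiter-Glo luminescence gave viability.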
Background: qHTS replaces the single test concentration by a dilution series.

The nature of experiment [2]: qHTS of pediatric cancer cell lines to identify multiple opportunities for drug repurposing: Primary screen for DAOY cells (AID 1347090). Further: nearly all actives have a fitted effect of over 55% in size. Put shortly: (§1)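 Cell viability, CellTiter-Glo luminescence; 500-1,000 cells/well, 8- or 11-point titration, 48 h compound exposure at 37 degrees C, 5% CO2. Controls: DMSO neutral, bortezomib 2.3 µM final as positive.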
Experiment [3] in a line: qHTS of pediatric cancer cell lines to identify multiple opportunities for drug repurposing: Primary screen for SJ-GBM2 cells (AID 1347091). The method in brief: as §1
Experiment [4] can be described thus: qHTS of pediatric cancer cell lines to identify multiple opportunities for drug repurposing: Primary screen for A673 cells (AID 1347092). Further: nearly all actives have a fitted effect of over 45% in size. Put shortly:
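48 h compound exposure, A673, 500-1,000 cells/well, 37 degrees C/5% CO2. MIPE: 11-point, 0.78 nM-46 µM; NPC: 8-point, 0.59 nM-46 µM (final). Readout CellTiter-Glo luminescence after 15 min RT.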

A short description of experiment [5]: qHTS of pediatric cancer cell lines to identify multiple opportunities for drug repurposing: Primary screen for SK-N-MC cells (AID 1347093). Put shortly:
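Metabolically active cells were quantified by ATP-dependent luminescence (CellTiter-Glo, 15 min at room temperature) following 48 h treatment. Cells had been plated at 500-1,000 per well and settled for 5 h beforehand.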

Experiment [6] can be described thus: qHTS of pediatric cancer cell lines to identify multiple opportunities for drug repurposing: Primary screen for BT-37 cells (AID 1347094). Put shortly:
(§2)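 Primary screen of approved and investigational compounds on cells in growth media at 37 degrees C, 5% CO2. MIPE set at 11-point and NPC set at 8-point dilutions; viability scored by ATP-based luminescence at 48 hours.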

A short description of experiment [7]: qHTS of pediatric cancer cell lines to identify multiple opportunities for drug repurposing: Primary screen for U-2 OS cells (AID 1347096). Further: nearly all actives have a fitted effect of over 50% in size. The method in brief: (§3)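 Cells (500-1,000/well) rested 5 h, then received compounds for 48 h; metabolically active cells were measured by CellTiter-Glo luminescence. Final concentrations spanned up to 46 µM (MIPE, 11-point) or 0.59 nM-46 µM (NPC, 8-point) in primary screens, 11-point in follow-ups.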

Experiment [8] in a line: qHTS of pediatric cancer cell lines to identify multiple opportunities for drug repurposing: Primary screen for SK-N-SH cells (AID 1347098). Further: nearly all actives have a fitted effect of over 65% in size. Put shortly: as §3
The nature of experiment [9]: qHTS of pediatric cancer cell lines to identify multiple opportunities for drug repurposing: Primary screen for LAN-5 cells (AID 1347100). The method in brief: as §3
A short description of experiment [10]: qHTS of pediatric cancer cell lines to identify multiple opportunities for drug repurposing: Primary screen for BT-12 cells (AID 1347101). Further: nearly all actives have a fitted effect of over 25% in size. Put shortly:
as §3

The nature of experiment [11]: qHTS of pediatric cancer cell lines to identify multiple opportunities for drug repurposing: Primary screen for Rh18 cells (AID 1347102). Further: nearly all actives have a fitted effect of over 65% in size. The method in brief: as §3
Experiment [12] is described as follows: qHTS of pediatric cancer cell lines to identify multiple opportunities for drug repurposing: Primary screen for OHS-50 cells (AID 1347103). Further: nearly all actives have a fitted effect of over 40% in size. The method in brief:
as §3

Experiment [13] in a line: qHTS of pediatric cancer cell lines to identify multiple opportunities for drug repurposing: Primary screen for MG 63 (6-TG R) cells (AID 1347105). Further: nearly all actives have a fitted effect of over 50% in size. Put shortly:
as §2

Experiment [14] is described as follows: qHTS of pediatric cancer cell lines to identify multiple opportunities for drug repurposing: Primary screen for NB-EBc1 cells (AID 1347095). The method in brief: as §2
Experiment [15] in a line: qHTS of pediatric cancer cell lines to identify multiple opportunities for drug repurposing: Primary screen for Saos-2 cells (AID 1347097). Further: nearly all actives have a fitted effect of over 40% in size. Put shortly:
as §2

Experiment [16] is described as follows: qHTS of pediatric cancer cell lines to identify multiple opportunities for drug repurposing: Primary screen for NB1643 cells (AID 1347099). Further: nearly all actives have a fitted effect of over 50% in size. The method in brief:
as §2

A short description of experiment [17]: qHTS of pediatric cancer cell lines to identify multiple opportunities for drug repurposing: Primary screen for RD cells (AID 1347104). Further: nearly all actives have a fitted effect of over 55% in size. The method in brief: as §2

Values joined by “and” are separate entries in the source; they are usually repeats but may differ in a detail not shown here. Equal entries are not always repeated. Records with an inconclusive call do not appear. Active and inactive are the calls of the source. The call rests on the fitted dose curve; in most records, active means well fitted curve in the direction sought with a large enough effect; inconclusive means small, poorly fitted or top-dose-only effect, or another doubt; inactive means no such curve, though single readings can be large; an effect the other way counts as inactive or inconclusive.
Potency means the concentration at half of the fitted maximal effect.

Take `O=c1oc2cc(O)ccc2s1`: the Potency result in experiment [1], in [2], in experiment [3], in experiment [6], in [7] and in experiment [8] was “inactive” in each case. In addition, the Potency entry in [9], in [10], in experiment [11], in [12] and in [13] was “inactive” throughout. Also, the Potency is 9.35 µM (active) in [4] and 23.5 µM (active) in [5].

In the case of `CC[C@]1(O)C[C@H]2CN(CCc3c([nH]c4ccccc34)[C@@](C(=O)OC)(c3cc4c(cc3OC)N(C=O)[C@H]3[C@@](O)(C(=O)OC)[C@H](OC(C)=O)[C@]5(CC)C=CCN6CC[C@]43[C@@H]65)C2)C1`, the Potency in experiment [1] was 33 nM (active) and 83.6 nM (active); in experiment [2] it was 59 nM (active) and 26.6 nM (active); in [3], 1 nM (active) and 84.1 nM (active); in experiment [4], 4.7 nM (active) and 5.3 nM (active); in experiment [5], 11.8 nM (active) and 6.7 nM (active); in experiment [6] it was 21.7 nM (active) and 17.4 nM (active). Further, the Potency is 9.3 nM (active) and 237 nM (active) in experiment [14]; 23.5 nM (active) in experiment [15]; 8.3 nM (active) and 59.6 nM (active) in [9]; 15.3 nM (active) and 19.5 nM (active) in experiment [10]; 12.2 nM (active) and 12.3 nM (active) in experiment [12]; 33.5 nM (active) in experiment [13]. For the same molecule, the Potency result in [11] is “inactive”.

Regarding `CCCOc1ccc2nc(NC(=O)OC)[nH]c2c1`, the Potency in [1] is 187 nM (active) and 131 nM (active); in [2], 66.8 nM (active) and 14.8 nM (active); in experiment [3], 1 nM (active); in [4] it was 33.5 nM (active) and 11.8 nM (active); in [5], 0.0422 µM (active); in experiment [6], 123 nM (active) and 27.3 nM (active). In addition, the Potency in experiment [14] is 1 nM (active); in experiment [15] it was 29.9 nM (active); in experiment [10], 123 nM (active) and 30.6 nM (active). Besides, the Potency result in experiment [8] and in experiment [11] was “inactive” each time.

With `CN(C)[C@@H](CCOc1cccc2ccccc12)c1ccccc1`, the Potency result in experiment [1], in [2], in [3], in experiment [4], in experiment [7] and in [8] was “inactive” in each case. Also, the Potency entry in [16], in experiment [9], in experiment [11] and in [13] was “inactive” in each case. Moreover, the Potency in [5] is 23.5 µM (active); in experiment [15], 26400 nM (active); in experiment [12], 15.5 µM (active) and 21.7 µM (active); in experiment [17] it was 33.2 µM (active).

Regarding `CCCCc1ccc2nc(NC(=O)OC)[nH]c2c1`, the Potency in [1] is 117 nM (active) and 47 nM (active); in experiment [2] it was 26.6 nM (active); in [3], 1 nM (active) and 106 nM (active); in [5], 5.3 nM (active) and 26.6 nM (active); in [6], 43.2 nM (active) and 61.7 nM (active); in [15] it was 9.3 nM (active) and 29.9 nM (active). The Potency in experiment [9] is 11.8 nM (active); in [10] it was 27.3 nM (active) and 61.7 nM (active); in [12], 15.3 nM (active) and 61.7 nM (active). The Potency entry in experiment [16] and in [11] was “inactive” in each case.

Turning to `CC(C)C[C@H](NC(=O)[C@H](Cc1ccccc1)NC(=O)c1cnccn1)B(O)O`, the Potency in experiment [1] was 83.6 nM (active); in [2] it was 29.6 nM (active); in experiment [3], 26.6 nM (active); in [5] it was 0.006 µM (active); in experiment [6], 34.7 nM (active); in [7] it was 42.2 nM (active). The Potency in experiment [15] is 469 nM (active); in [16], 0.0299 µM (active); in experiment [9], 16.6 nM (active); in [10], 43.2 nM (active); in experiment [11], 29.6 nM (active); in [12] it was 87.1 nM (active). The Potency is 0.0531 µM (active) in experiment [17] and 23.5 nM (active) in [13].

For `C[C@H](Cn1cnc2c(N)ncnc21)OCP(=O)(O)O`, the Potency entry in experiment [1], in [2], in experiment [3], in experiment [4], in [6] and in experiment [7] was “inactive” throughout. For the same molecule, the Potency result in [15], in experiment [16], in experiment [9], in experiment [10], in experiment [11] and in experiment [17] was “inactive” each time. Moreover, the Potency entry in [13] was “inactive”.

Turning to `CS(=O)(=O)OCCCCOS(C)(=O)=O`, the Potency entry in [1], in [2], in experiment [3], in experiment [4], in experiment [6] and in experiment [7] was “inactive” throughout. In addition, the Potency result in [16], in experiment [9], in experiment [10], in [11], in experiment [12] and in experiment [17] was “inactive” throughout. The Potency result in [13] is “inactive”.

On to `O=P(O)(O)C(O)(Cn1ccnc1)P(=O)(O)O`, for which the Potency result in experiment [1], in [2], in experiment [4], in experiment [5], in experiment [6] and in experiment [14] was “inactive” throughout. In addition, the Potency entry in [7], in experiment [15], in [8], in experiment [16], in [9] and in experiment [10] was “inactive” throughout. Moreover, the Potency entry in experiment [11], in experiment [12], in experiment [17] and in experiment [13] was “inactive” each time.

On to `CN(C)c1ccc2nc3ccc(=[N+](C)C)cc-3sc2c1`, for which the Potency in experiment [1] was 16.5 µM (active) and 21 µM (active); in experiment [2] it was 2.35 µM (active) and 6.68 µM (active); in experiment [3], 3.32 µM (active) and 2.66 µM (active); in experiment [5], 1.18 µM (active) and 1.19 µM (active); in [6] it was 19.3 µM (active) and 15.5 µM (active); in experiment [14], 2.09 µM (active) and 2.66 µM (active). The Potency in experiment [15] is 1.48 µM (active) and 2.66 µM (active); in [8] it was 3.41 µM (active) and 5.45 µM (active); in [16], 10.6 µM (active); in [9], 1680 nM (active); in experiment [10] it was 6.85 µM (active) and 3.09 µM (active); in [11], 7.43 µM (active) and 3.35 µM (active). For the same molecule, the Potency was 1.37 µM (active) and 872 nM (active) in experiment [12]; 2.35 µM (active) and 3.76 µM (active) in experiment [17]; 3.72 µM (active) and 2.11 µM (active) in [13].

Consider `CN(C)C(=O)COC(=O)Cc1ccc(OC(=O)c2ccc(N=C(N)N)cc2)cc1`, for which the Potency result in experiment [1], in experiment [2], in experiment [3], in experiment [6], in [7] and in [15] was “inactive” each time. Besides, the Potency entry in [16], in experiment [9], in [10], in experiment [11], in [12] and in experiment [17] was “inactive” in each case.

Take `NC(=O)Cc1cccc(C(=O)c2ccccc2)c1N`: the Potency entry in experiment [1], in [2], in experiment [3], in experiment [5], in experiment [6] and in experiment [7] was “inactive” each time. For the same molecule, the Potency result in [15], in experiment [8], in experiment [16], in experiment [9], in [10] and in experiment [11] was “inactive” throughout. Besides, the Potency result in experiment [12] and in experiment [17] was “inactive” in each case.

As for `COCCCN1CCC(NC(=O)c2cc(Cl)c(N)c3c2OCC3)CC1`, the Potency entry in experiment [1], in [2], in experiment [3], in experiment [5], in experiment [6] and in experiment [15] was “inactive” throughout. For the same molecule, the Potency entry in experiment [8], in [16], in experiment [9], in [10], in experiment [11] and in experiment [17] was “inactive” throughout. The Potency entry in [13] is “inactive”.

For the molecule `CC(C)[C@H](N)C(=O)OCCOCn1cnc2c(=O)[nH]c(N)nc21`, the Potency result in experiment [1], in experiment [2], in experiment [4], in experiment [5], in experiment [6] and in [14] was “inactive” throughout. The Potency result in [7], in [15], in [8], in experiment [16], in experiment [9] and in [10] was “inactive” each time. In addition, the Potency entry in experiment [11], in [12] and in [17] was “inactive” each time.

For `Nc1cccc2c1CN(C1CCC(=O)NC1=O)C2=O` (stereo unspecified), the Potency result in experiment [1], in experiment [2], in [3], in experiment [5], in [6] and in [15] was “inactive” in each case. Further, the Potency entry in experiment [8], in [16], in experiment [9], in experiment [10], in [11] and in experiment [12] was “inactive” in each case. Further, the Potency entry in experiment [17] and in experiment [13] was “inactive” in each case.

These data come from PubChem BioAssay (NCATS).
